Hits are enriched below; roughly 7.4% of the tested compounds scored in any of these assays.
SNCA expr inh – reduces expression of the alpha-synuclein gene | HEK-293 SNCA-luciferase knock-in, luminescence, 24 h | Potency, µM (highest dose often 57.2 µM), inactives show top-dose activity change, negative = inhibition, usual class: inhibitors | 140,000 tested, 0.17% active | AID 1671194;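 note: plate controls were DMSO cells for no effect and cell-free wells for full effect; nearly all actives have a fitted effect of over 45% in size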
3T3 cytotox – cytotoxic compounds in NIH 3T3 cells; NIH 3T3 viability, CellTiter-Glo ATP luminescence, 48-72 h; Potency, µM (series often up to 96.7 µM), inactives show at the top dose activity change, negative = cytotoxicity, actives largely listed as inhibitors; 94,000 tested, 4.3% active; AID 1345082; note: % is set by controls: 0 for no effect and ±100 for the full control effect; nearly all actives have a fitted effect of over 55% in size
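Luminescent ATP readout (CellTiter-Glo, 10 min RT) after 48 or 72 hr compound exposure of NIH 3T3 cells seeded at 400 cells/well in 1536-well format; quantitative HTS.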
FLuc inh-1 – Photinus pyralis luciferase inhibition | Potency, µM (top dose mostly 115 µM), most hits filed as inhibitors | AID 1347043 | 76,000 tested, 2.5% active | purified P. pyralis luciferase, luminescence, biochemical; note: % is set by controls: 0 for no effect and ±100 for the full control effect; nearly all actives have a fitted effect of over 65% in size
Target sequence (P08659 whole entry, looked up): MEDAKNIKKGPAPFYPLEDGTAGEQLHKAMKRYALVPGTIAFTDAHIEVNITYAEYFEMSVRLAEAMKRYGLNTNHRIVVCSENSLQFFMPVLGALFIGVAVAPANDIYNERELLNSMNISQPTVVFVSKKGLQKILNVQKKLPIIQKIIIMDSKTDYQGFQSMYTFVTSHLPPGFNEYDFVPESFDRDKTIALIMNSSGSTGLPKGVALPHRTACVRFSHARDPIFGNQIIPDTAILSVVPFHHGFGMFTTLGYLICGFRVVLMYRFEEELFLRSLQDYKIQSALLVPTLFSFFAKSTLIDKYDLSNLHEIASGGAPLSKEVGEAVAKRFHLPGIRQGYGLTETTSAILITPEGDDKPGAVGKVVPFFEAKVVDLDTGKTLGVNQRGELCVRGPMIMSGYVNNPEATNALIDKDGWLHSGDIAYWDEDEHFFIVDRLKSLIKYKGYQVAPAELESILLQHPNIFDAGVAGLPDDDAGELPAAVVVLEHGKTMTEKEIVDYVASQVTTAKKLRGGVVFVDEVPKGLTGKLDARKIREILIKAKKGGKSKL
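Purified P. pyralis luciferase (10nM final) in 50mM Tris acetate pH 7.5, 10mM Mg acetate, 0.01% Tween-20, 0.05% BSA with 10uM D-luciferin and 10uM ATP. Compounds titrated qHTS. Luminescence imaged on CCD.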
HEK293 tox – HEK 293 cell cytotoxicity. 94,000 tested, 6.6% active. HEK 293 viability, ATP luminescence (CellTiter-Glo), 48-72 h. Potency, µM (top dose mostly 115 µM), inactives show at the highest dose activity change, negative = cytotoxicity, most hits filed as inhibitors; note: % is set by controls: 0 for no effect and ±100 for the full control effect; nearly all actives have a fitted effect of over 60% in size
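Cytotoxicity was scored by loss of ATP-coupled luminescence (CellTiter-Glo) in HEK 293 cells. Compound treatment ran 48 or 72 hr at 37 degree Celsius, 5% CO2, 95% humidity.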
HEK293 viab – counter-screen for SNCA expression inhibitors: cell viability; HEK-293-SNCA-luc viability, GF-AFC fluorescence, 24 h; Potency, µM (titrated, usually from 57.1 µM), inactives show at the highest dose activity change, negative = cytotoxicity, usual class: cytotoxic; 150,000 tested, 0.12% active;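 note: 0% = DMSO-treated cells and -100% = medium-only wells without cells; nearly all actives have a fitted effect of over 30% in size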
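HEK-293-SNCA-luc cells (1500/well) plated 24 h, then exposed 24 h to a dilution series; GF-AFC added 30 min at 37C, fluorescence 405/540 nm; normalised to medium-only and DMSO wells, Hill fit.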
NPR1 antag – antagonists of human natriuretic peptide receptor Npr1; P16066; HEK293 hNpr1 GloSensor cGMP, ANP-stimulated luminescence; Potency, µM (titrated, usually from 46.3 µM), without a hit: at the highest dose activity change, negative = inhibition, most hits filed as inhibitors; 76,000 tested, 1.6% active; AID 1347048; calls by dose curve; note: % is set by controls: 0 for no effect and ±100 for the full control effect; nearly all actives have a fitted effect of over 60% in size
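HEK293 cells stably expressing human Npr1 and cGMP GloSensor pGS-40F, loaded 2 h with 2% GloSensor reagent, given compound 30 min at room temperature. Luminescence read before and 20 min after 0.1 nM hNppA.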
FLuc SDR no ATP – binders stabilizing firefly luciferase, without ATP | shares compounds with FLuc inh-1 | Purified FLuc-C-HiBiT, Nano-Glo HiBiT luminescence, no ATP | Potency, µM (doses to about 32.7 µM), for inactives: at the top dose activation (signal gain), hits mostly activators | 1,300 tested, 7.8% active; note: nearly all actives have a fitted effect of over 55% in size
FLuc SDR ATP – firefly luciferase binding stabilization, ATP added; shares compounds with FLuc inh-1; purified FLuc-C-HiBiT + ATP, HiBiT complementation luminescence; Potency, µM (top dose mostly 32.7 µM), for the others: at the highest dose activation (gain of signal), usual class: activators; 1,300 tested, 8.7% active;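 note: signal reports ligand binding via conformational change of the enzyme rather than luciferase catalysis; % of control where 0% means no effect; nearly all actives have a fitted effect of over 55% in size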
FLuc inh-2 – blocks firefly luciferase enzymatic activity. shares compounds with FLuc inh-1. purified FLuc-C-HiBiT enzyme, luciferin luminescence. Potency, µM (doses to about 32.7 µM), inactives show at the top dose activity change, negative = inhibition, most hits filed as inhibitors. 1,300 tested, 42% active; note: % is set by controls: 0 for no effect and ±100 for the full control effect; nearly all actives have a fitted effect of over 70% in size
NPR1 antag cnf – hNpr1 antagonism, confirmation assay | shares compounds with NPR1 antag | HEK293 hNpr1 cGMP GloSensor luminescence, ANP-stimulated | Potency, µM (top dose mostly 57.6 µM), inactives show at the top dose activity change, negative = inhibition, most hits filed as inhibitors | 1,400 tested, 76% active | AID 1347044; calls by dose curve; note: nearly all actives have a fitted effect of over 70% in size
NPR2 antag – selectivity test of Npr1 antagonists against human Npr2; shares compounds with NPR1 antag; HEK293 hNpr2 GloSensor cGMP luminescence, CNP-stimulated; Potency, µM (highest dose often 57.6 µM), for inactives: at the top dose activity change, negative = inhibition, actives largely listed as inhibitors; 1,400 tested, 67% active; calls by dose curve; note: nearly all actives have a fitted effect of over 70% in size
FLuc counter – counter-screen for Npr1 antagonists: firefly luciferase inhibitors | AID 1347047 | shares compounds with NPR1 antag | purified FLuc enzyme, luminescence, Km substrate | 1,400 tested, 0.7% active | Potency, µM (doses to about 57.6 µM), without a hit: at the highest dose activity change, negative = inhibition, actives largely listed as inhibitors; note: 0% is about no effect
GloSensor ctrl – reduces cGMP signal in GloSensor control cells | shares compounds with NPR1 antag | HEK293 GloSensor cGMP, SNP-stimulated, luminescence | Potency, µM (doses to about 57.6 µM), without a hit: at the highest dose activity change, negative = inhibition, most hits filed as inhibitors | 1,400 tested, 69% active | AID 1347051; calls by dose curve; note: % is set by controls: 0 for no effect and ±100 for the full control effect; nearly all actives have a fitted effect of over 70% in size
An asterisk follows results filed as active; i = inactive; ? = inconclusive; . = not tested or not shown; [ ] = remark or other dose. Unless noted, calls come from the whole dose curve; as a rule, active = well fitted curve in the direction sought with a large enough effect; inconclusive = small, poorly fitted or top-dose-only effect, or another doubt; inactive = no such curve, though single readings can be large; an effect the other way counts as inactive or inconclusive. Potency is the fitted concentration of half-maximal effect.

SMILES	SNCA expr inh	3T3 cytotox	FLuc inh-1	HEK293 tox	HEK293 viab	NPR1 antag	FLuc SDR no ATP	FLuc SDR ATP	FLuc inh-2	others
Cc1nc2ccc(-c3nc(C4CCOC4)no3)cc2s1 (stereo not given)	-36.7%	?	2µM*	?	-3.5%	?	24.9%	?	11.1µM*
O=c1cc(N2CCOCC2)oc2c(-c3ccccc3O)nccc12	-15.3%[87.6 µM]	?	i	-22.5%[172 µM]	-9.2%[87.6 µM]	-0.1%[70.6 µM]	.	.	.
Cc1nn(-c2ccc(C(C)(C)C)cc2)c(C)c1[C@@H]1C=C[C@@H](NC(=O)COCC(=O)O)C1	17.2%[87.6 µM]	?	22.4µM*	2.7%[172 µM]	-2.7%[87.6 µM]	-1.9%[70.6 µM]	27.6%[49.3 µM]	17.6%[49.3 µM]	?
Cc1nn(C)cc1CN(C)C(=O)c1cc2cn(C(C)C)cc2s1	-7.8%	-7.8%	i	-8.1%	-3.0%	-11.4%	.	.	.
CC(=O)N1CCn2c(nn(-c3ccc([N+](=O)[O-])cc3)c2=O)C1	10.3%[87.6 µM]	-36.3%[138 µM]	i	?	23.6%[87.6 µM]	1.6%[70.6 µM]	.	.	.
Cc1ccc(C(=O)Nc2ccc3c(N4CCCCC4)ncnc3c2)cc1F	?	?	i	?	-23.9%	-29.2%	.	.	.
O=C(Nc1ccc2c(N3CCCC3)ncnc2c1)C1CCCO1 (stereo not given)	-5.7%	-11.1%	i	?	-11.3%	3.2%	.	.	.
COc1ccc(Cc2nc3c4cnn(-c5ccccc5Br)c4ncn3n2)cc1	17.7%	.	.	.	3.0%	.	.	.	.
COc1ccc(Cn2c(=O)c(C(=O)Nc3cccc(Cl)c3)nc3cccnc32)cc1	93.8%	0.7%	.	-9.9%	-16.7%	.	.	.	.
CN(C)c1ncc2c(n1)C(C)(C(=O)NCC1CC1)CCC2 (stereo not given)	-25.0%[87.6 µM]	?	i	?	1.9%[87.6 µM]	-9.4%[70.6 µM]	.	.	.
COCCC1(NS(C)(=O)=O)CCN(C(=O)NCC(C)C)CC1	-5.0%	-6.4%	i	0.5%	-6.2%	-1.5%	.	.	.
Cc1ccc(OCc2nc(C3CN(C(=O)c4n[nH]c5ccccc45)C3)no2)cc1	8.8%	20µM*	8.91µM*	?	-29.3%	?	?	?	8.81µM*
CCNc1nccc(N2CCC(CC(=O)NCC(C)C)CC2)n1	-26.5%	?	i	?	-13.9%	-6.9%	.	.	.
Brc1ccccc1-n1ncc2c1ncn1nc(Cc3ccccc3)nc21	181.6%	.	.	.	-4.2%	.	15.6%	10.4%	-10.7%
CCn1cc(-c2ccc(C)cc2)cc1C(=O)O	-15.4%	-19.3%	?	?	-3.3%	2.3%	14.3%	10.1%	-13.2%
c1ccc2cc(-c3nc(C4CCOC4)no3)ncc2c1 (stereo not given)	-24.5%	-29.2%	2.51µM*	1.0%	3.2%	?	14.7%	?	?
Cc1ccc(C(=O)N2CCC3(CNc4ccccc4[S+](=O)([O-])N3)C2)cc1 (stereo not given)	5.1%	?	i	?	-8.3%	1.2%	.	.	.
O=C(Nc1cccc(-c2nc3ccccc3s2)c1)c1cc2ccccc2oc1=O	.	.	.	.	.	.	13.8%	9.9%	-8.8%
Nc1ncnc2c1ncn2[C@@H]1O[C@H](CO)[C@@H](O)[C@@H]1O	?	.	.	.	3.1%	.	10.6%	11.2%	-9.3%
Fc1cccc(Nc2nc(-c3ccccc3)no2)c1	95.8%	?	3.16µM*	?	-15.4%	?	21.7%	19.1%	7µM*
COc1ccc(NC(=O)C2CCN(C(=O)c3ncn4c3COC(c3ccccc3)C4)CC2)cc1 (stereo not given)	84.5%	i	8.91µM*	8.2%	0.5%	1.5%	11.2%	?	?
Cc1ccc(-c2nccn3cc(C(=O)O)nc23)cc1	?	?	i	3.1%	3.4%	0.3%	.	.	.
CC(C)N1CCN(C(=O)c2cc3n(n2)CC(c2ccc(Br)cc2)OC3)CC1 (stereo not given)	?	?	i	?	6.4%	?	.	.	.	NPR1 antag cnf=?;NPR2 antag=?;FLuc counter=0.3%;GloSensor ctrl=?
CC(=O)N[C@@H]1C=C[C@@H](c2c(C)nn(-c3ccc(C(C)(C)C)cc3)c2C)C1	75.9%[87.6 µM]	50.1µM*	14.1µM*	?	-27.3%[87.6 µM]	?	17.2%[49.3 µM]	18.0%[49.3 µM]	?
CC(=O)N1CCC(N2CC[C@H](c3nc4ccccc4s3)C2)CC1	41.2%[87.6 µM]	i	?	-10.7%[172 µM]	-7.6%[87.6 µM]	2.1%[70.6 µM]	.	.	.
OC1CCCN(c2ccc(-c3nc(-c4cccc(C(F)(F)F)c4)no3)cn2)C1 (stereo not given)	48.0%	?	1.58µM*	?	-15.4%	10µM*	14.9%	12.5%	?
Cc1cc(=O)n(CC(=O)Nc2ccc(Br)cc2F)c(N2CCc3ccccc3C2)n1	?	?	i	?	?	?	.	.	.	NPR1 antag cnf=-29.0%;NPR2 antag=?;FLuc counter=0.4%;GloSensor ctrl=-16.0%
COc1ccc(-c2nc(-c3cccc(C(=O)O)c3)no2)cc1	.	.	.	.	.	.	1.11µM*	0.0031µM*	0.0025µM*

Source: PubChem
